The supplement of paper PMC8728848
The entries come from a sample that favours the strongest signals as a whole.

Columns and labels:
Experiment in all cases: glycan array binding signal (z-score within array); higher = stronger binding
Conditions in all cases: glycan notation: IUPAC condensed, linker removed
Fuc(a1-2)Gal = biological target: Fuc(a1-2)Gal
Summary of the method: (§1)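 Negative Z-scores can be read as non-binding. The Z-score is calculated within each array and then averaged across arrays of one protein sequence at different concentrations or buffers and across linkers. Arrays, 3228 in all, were curated from the Consortium for Functional Glycomics database and kept only where the protein sequence was available.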

[1] = biological target: Fuc(a1-2)Gal(b1-3)GlcNAc(b1-2)Man(a1-3)[Fuc(a1-2)Gal(b1-3)GlcNAc(b1-2)Man(a1-6)]Man(b1-4)GlcNAc(b1-4)GlcNAc
Summary of the method: as §1

[2] = biological target: Fuc(a1-2)Gal(b1-3)GlcNAc(b1-3)[Neu5Ac(a2-6)Gal(b1-4)GlcNAc(b1-6)]Gal(b1-4)Glc
Summary of the method: as §1

[3] = biological target: Fuc(a1-2)Gal(b1-4)Fuc(a1-3)]GlcNAc(b1-2)Man(a1-3)[Fuc(a1-2)Gal(b1-4)[Fuc(a1-3)]GlcNAc(b1-2)Man(a1-6)]Man(b1-4)GlcNAc(b1-4)GlcNAc
Summary of the method: as §1

[4] = biological target: Fuc(a1-2)Gal(b1-4)GlcNAc(b1-3)Gal(b1-4)GlcNAc(b1-2)Man(a1-3)[Fuc(a1-2)Gal(b1-4)GlcNAc(b1-3)Gal(b1-4)GlcNAc(b1-2)Man(a1-6)]Man(b1-4)GlcNAc(b1-4)GlcNAc
Summary of the method: as §1

[5] = biological target: Fuc(a1-2)Gal(b1-4)GlcNAc(b1-3)Gal(b1-4)GlcNAc(b1-3)Gal(b1-4)GlcNAc
Summary of the method: as §1

[6] = biological target: Fuc(a1-2)Gal(b1-4)GlcNAc(b1-6)GalNAc
Summary of the method: as §1

[7] = biological target: Fuc(a1-2)Gal(b1-4)[Fuc(a1-3)]GlcNAc
Summary of the method: as §1

[8] = biological target: Fuc(a1-2)Gal(b1-4)[Fuc(a1-3)]GlcNAc(b1-2)Man(a1-3)[Fuc(a1-2)Gal(b1-4)[Fuc(a1-3)]GlcNAc(b1-2)Man(a1-6)]Man(b1-4)GlcNAc(b1-4)[Fuc(a1-6)]GlcNAc
Summary of the method: as §1

[9] = biological target: Fuc(a1-2)Gal(b1-4)[Fuc(a1-3)]GlcNAc(b1-2)[Fuc(a1-2)Gal(b1-4)[Fuc(a1-3)]GlcNAc(b1-4)]Man(a1-3)[Fuc(a1-2)Gal(b1-4)[Fuc(a1-3)]GlcNAc(b1-2)Man(a1-6)]Man(b1-4)GlcNAc(b1-4)GlcNAc
Summary of the method: as §1

[10] = biological target: Fuc(a1-2)Gal(b1-4)[Fuc(a1-3)]GlcNAc(b1-3)Gal(b1-4)[Fuc(a1-3)]GlcNAc
Summary of the method: as §1

[11] = biological target: Fuc(a1-2)Gal(b1-4)[Fuc(a1-3)]GlcNAc(b1-3)Gal(b1-4)[Fuc(a1-3)]GlcNAc(b1-3)Gal(b1-4)[Fuc(a1-3)]GlcNAc
Summary of the method: as §1

Fuc(a1-2)[Gal(a1-3)]Gal = biological target: Fuc(a1-2)[Gal(a1-3)]Gal
Summary of the method: as §1

[12] = biological target: Fuc(a1-2)[Gal(a1-3)]Gal(b1-3)GalNAc
Summary of the method: as §1

[13] = biological target: Fuc(a1-2)[Gal(a1-3)]Gal(b1-3)GlcNAc(b1-3)GalNAc
Summary of the method: as §1

[14] = biological target: Fuc(a1-2)[Gal(a1-4)]Gal(b1-4)GlcNAc
Summary of the method: as §1

[15] = biological target: Fuc(a1-2)[GalNAc(a1-3)]Gal(b1-3)GalNAc(a1-3)[Fuc(a1-2)]Gal(b1-4)GlcNAc
Summary of the method: as §1

[16] = biological target: Fuc(a1-2)[GalNAc(a1-3)]Gal(b1-4)GlcNAc(b1-2)Man
Summary of the method: as §1

[17] = biological target: Fuc(a1-2)[GalNAc(a1-3)]Gal(b1-4)GlcNAc(b1-2)Man(a1-3)[Fuc(a1-2)[GalNAc(a1-3)]Gal(b1-4)GlcNAc(b1-2)Man(a1-6)]Man(b1-4)GlcNAc(b1-4)[Fuc(a1-6)]GlcNAc
Summary of the method: as §1

[18] = biological target: Fuc(a1-2)[GalNAc(a1-3)]Gal(b1-4)GlcNAc(b1-3)Gal(b1-4)GlcNAc(b1-3)Gal(b1-4)GlcNAc
Summary of the method: as §1

[19] = biological target: Fuc(a1-2)[GalNAc(b1-3)]Gal
Summary of the method: as §1

[20] = biological target: Fuc(a1-3)[Gal3S(b1-4)]GlcNAc
Summary of the method: as §1

[21] = biological target: Gal(a1-3)Gal(b1-4)GlcNAc(b1-6)GalNAc
Summary of the method: as §1

Gal(b1-3)GlcNAc6S = biological target: Gal(b1-3)GlcNAc6S
Summary of the method: as §1

[22] = biological target: Gal(b1-4)GlcNAc(b1-2)Man(a1-3)[Gal(b1-4)GlcNAc(b1-2)Man(a1-6)][Gal(b1-4)GlcNAc(b1-4)]Man(b1-4)GlcNAc(b1-4)[Fuc(a1-6)]GlcNAc
Summary of the method: as §1

[23] = biological target: Gal(b1-4)GlcNAc(b1-2)[Gal(b1-4)GlcNAc(b1-6)]Man(a1-6)[Gal(b1-4)GlcNAc(b1-2)Man(a1-3)]Man(b1-4)GlcNAc(b1-4)[Fuc(a1-6)]GlcNAc
Summary of the method: as §1

[24] = biological target: Gal(b1-4)GlcNAc(b1-3)Gal(b1-4)GlcNAc(b1-3)Gal(b1-4)GlcNAc(b1-3)Gal(b1-4)GlcNAc(b1-3)Gal(b1-4)GlcNAc(b1-2)Man(a1-3)[Gal(b1-4)GlcNAc(b1-3)Gal(b1-4)GlcNAc(b1-3)Gal(b1-4)GlcNAc(b1-3)Gal(b1-4)GlcNAc(b1-3)Gal(b1-4)GlcNAc(b1-2)Man(a1-6)]Man(b1-4)GlcNAc(b1-4)GlcNAc
Summary of the method: as §1

B1: a L Fucosidase (Streptosporangium roseum), D2B1P1_STRRD (protein)
chain: MRRKLLLVPAVGLLVIGSIFATQPVASADTPPVYEPTVESLNSHPVPQWFNDDKFGIFIHWGAYSVPAWGPRGSYAEWYGNYMNAGGSATNAHHKATYGQDFNYDAFLQQWKAEKFDPADWVKLFKDAGAKYFVLTSKHHEGMALWDSKSSGRDSVDLGPGRDLAKELFDAARKDEAKLKAGFYYSLYEWYNPAYTGRPATNPYTGAEIPYTGAPGGGDYVKDYMLPQMRELIDGYDPDIIWCDGQWEKPASYWNTAGVIADYYNKALNSGKEVAVANRCKIQSGNLDSPELDFQTPEYTVKPDIDPVKWESSRGIAHSYGYNQNEPEEDHLTSDQLVDSLVDIVSKNGNLLLDIGPKADGTIPEIQRQRLLDIGAWLKANGEAIYGTTYWNRAEEKGGPDDVRYTAKDATLYATALKWPGEQLTLGADLPVDHSTRITMLGSGARLSWSRDEQGRVVVNTPQEAGKHAYVFKIETPGVRSLLRTSSSLAKEIAPGRTISGELTVTNPGKRHTPATKLSLTVPQGWTATLGAPRVRPLGPGESVKVPISVSAPEGVAPAPYTLGLYQRTGRMGTTTALPLTVNRPNLSLGKPATQKSTGYDAPASRAVDGNTGGDWSAGSTTHTAEPEKQAWWQVDLGASARLDSVDVWNRLDCCADRLKDFWVMASDQPFTTDDLDQARTAPGVTAVHVGEQAGSPSKVKLPEGTRGRYVRIQLASPSNPLSLAEVQVRGSMARPNLSLGKPATQKSTGYDAPASRAVDGNTGGDWSAGSTTHTAEPEKQAWWQVDLGASARLDSVDVWNRLDCCADRLKDFWVMASDQPFTTDDLDQARTAPGVTAVHVGEQAGSPSKVKLPEGTRGRYVRIQLASPSNPLSLAEVQVRLEHHHHHHS
B1 was tested, and the “glycan array binding signal (z-score)” value (Fuc(a1-2)Gal) was 4.93, the “glycan array binding signal (z-score)” value [1] was 0.052 and the “glycan array binding signal (z-score)” value [2] was -0.56. For the same binder, the “glycan array binding signal (z-score)” value [3] was 0.398, the “glycan array binding signal (z-score)” value [4] was 9.35 and the “glycan array binding signal (z-score)” value [5] was 4.15. The “glycan array binding signal (z-score)” value [6] was 4.78, the “glycan array binding signal (z-score)” value [7] was 3.89 and the “glycan array binding signal (z-score)” value [8] was 3.58. The “glycan array binding signal (z-score)” value [9] was 0.785, the “glycan array binding signal (z-score)” value [10] was 9.04 and the “glycan array binding signal (z-score)” value [11] was 5.04. For the same binder, the “glycan array binding signal (z-score)” value (Fuc(a1-2)[Gal(a1-3)]Gal) was 3.18, the “glycan array binding signal (z-score)” value [12] was -0.442 and the “glycan array binding signal (z-score)” value [13] was 0.499. The “glycan array binding signal (z-score)” value [14] was 4.37, the “glycan array binding signal (z-score)” value [15] was -0.325 and the “glycan array binding signal (z-score)” value [16] was 1.44. For the same binder, the “glycan array binding signal (z-score)” value [17] was 0.363, the “glycan array binding signal (z-score)” value [18] was 4.02 and the “glycan array binding signal (z-score)” value [19] was -0.567. For the same binder, the “glycan array binding signal (z-score)” value [20] was 0.551, the “glycan array binding signal (z-score)” value [21] was 0.325 and the “glycan array binding signal (z-score)” value (Gal(b1-3)GlcNAc6S) was -0.504. The “glycan array binding signal (z-score)” value [22] was 1.72, the “glycan array binding signal (z-score)” value [23] was -0.467 and the “glycan array binding signal (z-score)” value [24] was -0.491.
